From PubChem BioAssay
“And” between values parts separate entries of the source, which are not always exact repeats. Equal values may be shown once. Records with an inconclusive call do not appear. The source made the active and inactive calls.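 The calls were made as follows, unless noted: active = compounds whose cell count with miR-34 switched on is under 0.7 times the count with it off; inactive = the rest.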

Columns and labels:
[1] = EMT-state selective cytotoxicity in co-culture – imaging, PC-3E GFP, TEM4-18 mCherry, primary screen (AID 1345086;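 active = compounds killing one labelled cell type while sparing the other, by normalised counts and ratio limits, not self-fluorescent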;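 as to all read-outs here: cells exposed to compound for 72 h before imaging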;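 as to red/green cell ratio (normalised): normalised mesenchymal count divided by normalised epithelial count so high means epithelial killing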); details: PC-3E GFP / TEM4-18 mCherry co-culture, imaging cell counts, at 1 µM; for red/green cell ratio (normalised): actives lie on both sides, counts scaled to control wells, 1 = unselective
[2] = viability loss with induced miR-34 in A549 – imaging, A549 dox-inducible miR-34, nuclei and caspase counts, primary screen (AID 1347080); details: A549 miR-34 inducible, Hoechst nuclei count, 48 h
[3] = viability loss in pontine glioma line – cell-based, SU-DIPG-XIII, MIPE5.0, CellTiter-Glo, qHTS, dose response (AID 1347064; cut-off not given, nearly all actives have AC50 up to about 23 µM); details: CellTiter-Glo ATP luminescence
[4] = viability loss in pontine glioma line – cell-based, SU-DIPG-XXV, MIPE5.0, CellTiter-Glo, qHTS, dose response (AID 1347065; cut-off not given, nearly all actives have AC50 up to about 26 µM;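 also: cells exposed to compound for 48 hours before ATP readout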); details: CellTiter-Glo ATP luminescence
[5] = growth inhibition of DIPG cells – cell-based, MIPE4.0 library, CellTiter-Glo luminescence, qHTS (AID 1347066; cut-off not given, nearly all actives have AC50 up to about 30 µM;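 also: cells exposed to compound for 48 hours before readout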); details: SU-DIPG-VI viability, CellTiter-Glo ATP luminescence
[6] = JHH-DIPG-1 glioma cell viability, MIPE5.0 library, CellTiter-Glo luminescence, qHTS (AID 1347067; cut-off not given, nearly all actives have AC50 up to about 26 µM;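 also: cells exposed to compound for 48 hours before readout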); details: JHH-DIPG-1 glioma viability, CellTiter-Glo ATP luminescence
[7] = growth inhibition of DIPG cells – cell-based, MIPE5.0 library, qHTS (AID 1347068; cut-off not given, nearly all actives have IC50 up to about 30 µM); details: SU-DIPG-XXV viability
[8] = blockers of cellular phospholipid synthesis – cell-based, LOPAC library, screen 4, primary screen (AID 1347384; call rule not given here); details: animal cells, phospholipid biosynthesis inhibition screen; at 10 µM
[9] = MELAS cybrid and Rieske KO viability enhancers – cell-based, MELAS cybrids, Rieske KO mouse fibroblasts, CellTiter-Glo, primary screen (AID 1508586;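 active = mean z-score across replicates of 1.96 or higher in either the MELAS or the Rieske mutant cell line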;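 also: z relative to plate mean and SD of compound and empty wells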); details: low glucose
[10] = measured here: epithelial PC-3E GFP cell survival
[11] = measured here: mesenchymal TEM4-18 mCherry cell survival
[12] = stronger effect = lower value, cell number ratio, induced over uninduced
[13] = measured here: relative caspase fold change +Dox/-Dox
[14] = measured here: total cells with miR-34 induction, stronger effect = lower value
[15] = measured here: total cells without miR-34 induction
[16] = MELAS cybrid survival, CellTiter-Glo 48 h, stronger effect = higher value
[17] = Rieske KO mouse fibroblast survival, CellTiter-Glo 72 h

| SMILES | red/green cell ratio (normalised) [1] | normalised cell number [1, 10] | normalised cell number [1, 11] | fold change [2, 12] | fold change [2, 13] | cell count [2, 14] | cell count [2, 15] | outcome [3] | outcome [4] | outcome [5] | outcome [6] | outcome [7] | outcome [8] | z-score [9, 16] | z-score [9, 17] |
| --- | --- | --- | --- | --- | --- | --- | --- | --- | --- | --- | --- | --- | --- | --- | --- |
| CO[C@@]1(NC(=O)C(C(=O)O)c2ccc(O)cc2)C(=O)N2C(C(=O)O)=C(CSc3nnnn3C)CO[C@@H]21 (some centres not stated) | 0.93 (inactive) | 1.2 | 1.11 | 0.852 (inactive) | 0.729 | 11300 | 13300 |  |  |  |  |  |  |  |  |
| C[C@@H]1CN(c2c(F)c(F)c3c(=O)c(C(=O)O)cn(C4CC4)c3c2F)C[C@H](C)N1 | 1.1 (inactive) and 1 (inactive) | 1.07 and 1.13 | 1.18 and 1.13 | 0.896 (inactive) | 0.855 | 8680 | 9690 |  |  |  |  |  |  |  |  |
| Nc1ccc(C(=O)Oc2ccccc2)c(O)c1 | 1.06 (inactive) | 0.61 | 0.65 | 0.872 (inactive) | 1.07 | 9720 | 11100 |  |  |  |  |  |  |  |  |
| NC[C@H]1O[C@H](O[C@H]2[C@H](O)[C@@H](O[C@H]3O[C@H](CO)[C@@H](O)[C@H](N)[C@H]3O)[C@H](N)C[C@@H]2N)[C@H](N)[C@@H](O)[C@@H]1O | 1.19 (inactive) | 1.1 | 1.31 | 0.901 (inactive) | 2.25 | 11700 | 13000 |  |  |  |  |  |  |  |  |
| NC(=O)c1ccc([N+](=O)[O-])cc1Cl | 1.37 (inactive) | 0.87 | 1.19 | 0.897 (inactive) | 3.38 | 11800 | 13200 |  |  |  |  |  |  |  |  |
| O=C(O)CCCCC1CCSS1 (configuration not stated) | 0.99 (inactive) | 0.91 | 0.9 | 1.15 (inactive) | 0.668 | 6920 | 6020 |  |  |  |  |  |  |  |  |
| Cc1cc(O)cc(C)c1Cl | 1.31 (inactive) | 0.7 | 0.93 | 0.933 (inactive) | 1.14 | 10100 | 10800 |  |  |  |  |  |  |  |  |
| Cc1cc(C(C)(C)C)cc(C)c1CC1=NCCN1 | 1.16 (inactive) | 1.07 | 1.24 |  |  |  |  | inactive | inactive | inactive | inactive | inactive | inactive | 0.304 (inactive) and -0.439 (inactive) and 0.446 (inactive) | 0.616 and -0.336 and 0.511 |
| O=C(O)[C@@H]1[C@H]2C[C@H]3c4[nH]c5ccccc5c4CCN3C[C@@H]2CC[C@@H]1O | 1.08 (inactive) | 0.89 | 0.95 | 0.933 (inactive) | 1.33 | 7540 | 8080 |  |  |  |  |  |  |  |  |
| CC1CCC(NC(=O)N(CCCl)N=O)CC1 (configuration not stated) | 1.17 (inactive) | 1.17 | 1.37 | 0.814 (inactive) | 5.15 | 9380 | 11500 |  |  |  |  |  |  |  |  |
| NC(=O)c1ccccc1O | 0.96 (inactive) | 0.98 | 0.94 | 0.92 (inactive) | 3.12 | 11700 | 12800 |  |  |  |  |  |  |  |  |
| CC(=O)Nc1c(I)cc(I)c(C(=O)O)c1I | 0.94 (inactive) | 1.19 | 1.12 | 0.913 (inactive) | 2.27 | 12100 | 13200 |  |  |  |  |  |  |  |  |
| O=C1C(O)=C(O)C(=O)C(O)=C1O | 1.1 (inactive) | 1.02 | 1.12 | 0.863 (inactive) and 0.913 (inactive) | 1.35 and 4.01 | 9350 and 12000 | 10800 and 13100 |  |  |  |  |  |  |  |  |
| O=C(OCc1ccccc1)c1ccccc1 | 0.83 (inactive) | 1.34 | 1.11 | 0.956 (inactive) | 3.44 | 12000 | 12500 |  |  |  |  |  |  |  |  |
| CCCCCC(C)N (configuration not stated) | 1.26 (inactive) | 0.94 | 1.18 | 0.893 (inactive) | 1.93 | 11000 | 12400 |  |  |  |  |  |  |  |  |
| CC1(C)S[C@@H]2[C@H](NC(=O)C(C(=O)O)c3ccccc3)C(=O)N2[C@H]1C(=O)O (some centres not stated) | 1.24 (inactive) | 0.99 | 1.23 | 0.874 (inactive) | 0.602 | 11000 | 12600 |  |  |  |  |  |  |  |  |
| COc1ccc(CN(CCN(C)C)c2ncccn2)cc1 | 1.15 (inactive) | 1.04 | 1.2 | 0.86 (inactive) | 3.03 | 11900 | 13800 |  |  |  |  |  |  |  |  |
| C=Cc1c(C)c2cc3[nH]c(cc4nc(cc5nc(cc1[nH]2)C(C)=C5CCC(=O)O)C(CCC(=O)O)=C4C)c(C)c3C=C | 1.18 (inactive) | 0.8 | 0.95 | 1.04 (inactive) | 1.36 | 9230 | 8840 |  |  |  |  |  |  |  |  |
| CC(=O)NO | 1.09 (inactive) | 1.08 | 1.18 | 0.922 (inactive) | 0.946 | 11300 | 12300 |  |  |  |  |  |  |  |  |
| O=C(CCBr)N1CCN(C(=O)CCBr)CC1 | 1.19 (inactive) | 1.07 | 1.28 | 0.869 (inactive) | 2.68 | 6360 | 7310 |  |  |  |  |  |  |  |  |
| CN(C)CCCN1c2ccccc2Sc2ccccc21 | 1.19 (inactive) | 1.03 | 1.24 | 0.997 (inactive) and 0.896 (inactive) and 0.916 (inactive) | 1.96 and 1.17 and 2.21 | 7860 and 8360 and 9720 | 7880 and 9340 and 10600 |  |  |  |  |  | inactive | -0.514 (inactive) | -0.0726 |
| NC(Cc1ccc(Cl)cc1)C(=O)O (configuration not stated) | 1.13 (inactive) | 0.99 | 1.12 | 0.993 (inactive) | 1.95 | 10900 | 10900 |  |  |  |  |  | inactive |  |  |
| CCn1cc(C(=O)O)c(=O)c2cc3c(cc21)OCO3 | 1.09 (inactive) | 1.15 | 1.25 | 1.06 (inactive) and 0.943 (inactive) and 0.852 (inactive) | 0.823 and 1.43 and 2.84 | 10300 and 9150 and 11200 | 9710 and 9700 and 13200 |  |  |  |  |  | inactive | 0.663 (inactive) | 0.252 |
| CCCC(C(=O)OCCN(CC)CC)(c1ccccc1)c1ccccc1 | 1.41 (inactive) | 0.9 | 1.28 | 0.769 (inactive) and 0.897 (inactive) and 0.979 (inactive) | 1.28 and 1.07 and 2.3 | 4500 and 7370 and 10800 | 5860 and 8210 and 11000 |  |  |  |  |  | inactive | -2.4 (inactive) | 0.38 |
